Hit rate of the full screen: of about 2,500 compounds, about 1,100 (44%) were called active. So high a share suggests a set chosen from earlier hits. The list shows a part of the results. Unmarked numbers belong to inactive results.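 How the source made its calls: active means inhibition above 50% at 4 µM in the single-point screen; inactive means inhibition of 50% or less.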

This assay in a line: blockers of TNF-a NF-kB luciferase induction – cell-based, HEK293T NF-kB-Luc, luminescence, selectivity assay for NOD1/NOD2 signaling inhibitor project, primary screen (AID 1852). The conditions noted are these: TNF-a induced, 14 h, at 4 µM, active compounds read high.
A word on the inhibition: it is the change of the read-out against control, counted positive when it falls. As for `O=C(Nc1ccccc1)C1=C(c2ccccc2)S(=O)(=O)CCS1(=O)=O`, the inhibition is 60.9% (active).

Regarding `Cc1ccc(Cl)cc1NC1=C/C(=N\S(=O)(=O)c2cccs2)c2ccccc2C1=O`, the inhibition is 102% (active).

Turning to `COc1ccc(CCNC(=O)c2cc(=O)c3cc(C)ccc3o2)cc1OC`, the inhibition was 19.4%.

As to `COc1ccc(-c2[nH]ncc2-c2ccc3c(c2)OCCO3)c(O)c1`, the inhibition is 102% (active).

Consider `c1ccc(C2=Nn3c(nnc3-c3ccncc3)SC2)cc1`, for which the inhibition was 70.9% (active).

Regarding `Cc1cccc(N2CCN(C(=S)NCCc3ccccc3)CC2)c1C`, the inhibition is -31.3%.

`NC(=S)n1[nH]c(-c2ccc([N+](=O)[O-])cc2)c(N=Nc2cccc(Cl)c2)c1=O`: the inhibition is 86.9% (active).

Regarding `COc1ccccc1-c1nnc(SCC(=O)Nc2nc(-c3ccccc3)cs2)n1C`, the inhibition is 31.2%.

Take `COCC1CCCN(C(=O)c2cc(COc3ccc4ncccc4c3)on2)C1` (stereo unspecified): the inhibition was 33.2%.

On to `CC(/C=C1\SC(=S)N(c2ccc(C(=O)O)cc2)C1=O)=C\c1ccccc1`, for which the inhibition was 3.6%.

For `Cc1cccc(-c2nnc(NC(=O)c3ccc(Cl)cc3)o2)c1`, the inhibition is 102% (active).

As to `CC1CCc2nc(N)c(C#N)c(-c3cccnc3)c2C1` (stereo unspecified), the inhibition was 85.3% (active).

With `O=C(Nc1ccccn1)c1ccc(-c2ccccc2)cc1`, the inhibition was -197%.

As for `Nc1c(Cl)ncnc1N/N=C/c1ccccn1`, the inhibition is 109% (active).

For the molecule `O=C(CSc1nc2scc(-c3ccccc3)c2c(=O)[nH]1)Nc1ccccc1`, the inhibition was 32.9%.

Consider `CC(C)C(=O)NC(c1cccs1)c1cc([N+](=O)[O-])c2cccnc2c1O` (stereo unspecified), for which the inhibition is 54.8% (active).

For the molecule `C/C(=N\NC(=O)c1nnn(-c2nonc2N)c1CN1CCc2ccccc21)c1ccccc1O`, the inhibition was 78.8% (active).

Regarding `Cc1ccc(-n2nc3c(=O)n(CC(=O)NC(C)CCc4ccccc4)nc(C)c3c2C)cc1` (stereo unspecified), the inhibition is 50% (active).

For `O=C(c1ccc(S(=O)(=O)c2cccc(Cl)c2)c([N+](=O)[O-])c1)N1CCN(Cc2ccccc2)CC1`, the inhibition was 53.1% (active).

As for `COc1ccc(/C=c2/sc3nc(-c4ccccc4)c(-c4ccccc4)n3c2=O)cc1`, the inhibition was -25.7%.

For `CCCC1/C(=N/O)CC(c2ccccc2)NC1c1ccccc1` (stereo unspecified), the inhibition was 31.6%.

For `O=C(CCCN1C(=O)/C(=C/c2cccs2)SC1=S)Nc1cccc(O)c1`, the inhibition was -2.9%.

With `O=C(Nc1nc(-c2ccccc2)cs1)c1ccc2c(=O)n3c(nc2c1)CCCCC3`, the inhibition was 106% (active).

Consider `CC(C)(C)c1ccc(C(=O)O/N=C(\N)c2ccccc2)cc1`, for which the inhibition was 51% (active).

With `COc1ccc2cc3c(N)nn(C(=O)c4ccc(Cl)c([N+](=O)[O-])c4)c3nc2c1`, the inhibition was 43.3%.

In the case of `Cc1ccc(C)c(N2CCN(C(=O)CCS(=O)(=O)c3ccc4c(c3)NC(=O)CO4)CC2)c1`, the inhibition is 28.3%.

On to `Cc1ccc(C(=O)Nc2ncc([N+](=O)[O-])s2)cc1`, for which the inhibition was 3.8%.

In the case of `O=C(NC(NC(=S)Nc1ccccc1Cl)C(Cl)(Cl)Cl)c1cccc(Cl)c1` (stereo unspecified), the inhibition is -7%.

Turning to `O=C(Cc1cc(C(=O)O)c2ccccc2n1)Nc1ccccc1`, the inhibition was -8.7%.

For `CCN1/C(=C/c2ccc3cc(C)ccc3[n+]2CC)Sc2cc(C)ccc21`, the inhibition is 48.9%.

For the molecule `CC(=O)c1c(C)[nH]c(C(=O)OCC(=O)Nc2sc3c(c2C#N)CCCC3)c1C`, the inhibition was 58.6% (active).

As for `Cc1c(Nc2c3ccccc3nc3ccccc23)c(=O)n(-c2ccccc2)n1C`, the inhibition was 27.4%.

On to `COc1ccc2c(c1)-c1c(ssc1=S)C(C)(C)N2`, for which the inhibition was 92.8% (active).

On to `CSc1ncccc1C(=O)N1CCN(S(=O)(=O)c2cc(C)ccc2C)CC1`, for which the inhibition is -21.1%.

On to `CC(=O)Nc1ccc(S(=O)(=O)NCc2nc(-c3ccccc3C)no2)cc1`, for which the inhibition was -15.1%.

As to `Cc1cc(C)cc(NC(=O)/C=C/c2ccc([N+](=O)[O-])s2)c1`, the inhibition is -10.2%.

Consider `O=c1cc(-c2ccccc2Cl)oc2c(NS(=O)(=O)c3cc(Cl)cc(Cl)c3O)ccc(O)c12`, for which the inhibition is 82.6% (active).

On to `CCCc1nc(SCC(=O)Nc2nnc(SCC)s2)c2c(=O)n(C)c(=O)n(C)c2n1`, for which the inhibition was 33.2%.

As to `CCn1nc(C)cc1C(=O)NC1CCCc2c1cnn2-c1ccc(C)c(C)c1` (stereo unspecified), the inhibition was 58.9% (active).

Regarding `O=C(Nc1ccc2nc3n(c(=O)c2c1)CCCCC3)c1cc([N+](=O)[O-])ccc1F`, the inhibition is 37.4%.

Consider `CSc1cccc(NS(=O)(=O)c2ccc3c(c2)CCN3C(C)=O)c1`, for which the inhibition is 25%.

In the case of `COc1ccc(NS(=O)(=O)c2ccc3c(c2)Cc2ccccc2-3)cn1`, the inhibition was 25.4%.

Take `Fc1cccc(NC(=S)NNc2c3ccccc3nc3ccccc23)c1`: the inhibition was 20.7%.

Take `COc1cc(/C=C2/C(=O)NN(c3cccc(Cl)c3)C2=O)cc(OC)c1O`: the inhibition is 99.4% (active).

`CN(C)Cc1c(C(=O)N/N=C/c2cccc(OCc3c(F)cccc3Cl)c2)nnn1-c1nonc1N`: the inhibition is 74% (active).

`O=C(NNC1=C(C(=O)C(F)(F)F)CCC1)c1ccccc1O`: the inhibition is 15%.

Take `C=CCN1C(=O)/C(=C/c2ccc(OC(C)=O)c(OCC)c2[N+](=O)[O-])SC1=S`: the inhibition was 56.7% (active).

As to `O=C(Cc1cccs1)N/N=C\c1ccc([N+](=O)[O-])s1`, the inhibition is 49.1%.

As to `COc1ccccc1Nc1nc(N)nc(CCl)n1`, the inhibition was 28%.

In the case of `CCOc1ccc(S(=O)(=O)Nc2cnc3ccccc3c2)cc1`, the inhibition was 81.5% (active).

Regarding `CCOC(=O)C1CCN(C(=O)Cn2cnc3sc(C)c(S(=O)(=O)N4CCC(C)CC4)c3c2=O)CC1`, the inhibition was 55.3% (active).

For `COc1ccc(C2=Nn3c(nnc3-c3ccncc3)SC2)cc1`, the inhibition was 70.4% (active).

For the molecule `Cn1ncc([N+](=O)[O-])c1C(=O)Nc1cccc(Cl)c1`, the inhibition is 92.6% (active).

In the case of `Cc1cccc(C(=O)NNC2=C(C(=O)C(F)(F)F)CCC2)c1O`, the inhibition was 93.3% (active).

Regarding `COC(=O)CSc1nnc(-c2sc3ccccc3c2Cl)o1`, the inhibition was 48.5%.

`CC(=O)c1c(C)n(-c2ccccc2)c2ccc(O)cc12`: the inhibition is 68% (active).

Consider `CCOc1ccc(CCNC(=O)c2ccc3c(=O)[nH]c4c(C(=O)NC(C)C)sc(=S)n4c3c2)cc1`, for which the inhibition was 50.9% (active).

Take `COc1ccc(S(=O)(=O)NC(C)C(=O)Nc2cccc([N+](=O)[O-])c2)cc1` (stereo unspecified): the inhibition is 36.7%.

Regarding `O=C(Nc1nc(-c2ccccc2)cs1)C1CCCN(S(=O)(=O)c2ccccc2)C1` (stereo unspecified), the inhibition was 87.9% (active).

For the molecule `Cc1oc2c(c1C(=O)c1ccccc1)C(=O)C(=O)c1ccccc1-2`, the inhibition was 104% (active).

For the molecule `COc1cc(/C=C/[N+](=O)[O-])ccc1OCc1cccc(C(=O)O)c1`, the inhibition was 46%.

Turning to `Cc1cc(C)c(S(=O)(=O)/N=C2\C=C(Nc3ccc(C(=O)O)cc3)C(=O)c3ccccc32)c(C)c1`, the inhibition is 107% (active).

For `Cc1cc(C=O)c(C)n1-c1ccc(N2CCCCC2)c([N+](=O)[O-])c1`, the inhibition is 47.6%.

Consider `Cc1ccc(NC(=O)O/N=C/c2c(C)nn(C(C)(C)C)c2C)cc1Cl`, for which the inhibition was 90.2% (active).

As to `Cc1csc2c(N3CCN(C(=S)Nc4ccc(C(F)(F)F)cc4)CC3)ncnc12`, the inhibition was 78.5% (active).

In the case of `COc1ccc(-c2nc(CN3CCN(c4ncnc5ccccc45)CC3)c(C)o2)c(OC)c1`, the inhibition is 23.9%.

`CC(=O)NC(c1cccc([N+](=O)[O-])c1)c1ccc2cccnc2c1O` (stereo unspecified): the inhibition is 70.9% (active).

On to `COc1ccccc1COc1ccc2c(C)c(CCC(=O)O)c(=O)oc2c1C`, for which the inhibition is 5.6%.

With `CCOc1ccccc1NC(=O)CSc1nnc(Cc2cccn2C)n1-c1ccc(F)cc1`, the inhibition is 56.8% (active).

Regarding `c1cc(-c2nnc3sc(C4CCCCC4)nn23)ccn1`, the inhibition was 57.5% (active).

For `O=C(Nc1nnc(-c2ccc(F)cc2)o1)c1cccc([N+](=O)[O-])c1`, the inhibition was 89.2% (active).

Consider `COc1cccc(C(=O)Oc2c(Br)cc(Br)cc2/C=N/NC(=O)c2cc(C)[nH]n2)c1`, for which the inhibition was 71.1% (active).

Turning to `CCOC(=O)C1(CCc2ccccc2)CCN(C(=O)CN2C(=O)CSC2=O)CC1`, the inhibition is -1.6%.

Regarding `COCCn1c(=S)[nH]c2cc(C(=O)N3CCCC(C)C3)ccc2c1=O` (stereo unspecified), the inhibition was 94.8% (active).

For the molecule `COc1cccc(N2CCN(c3ncnc4c3[nH]c3ccccc34)CC2C)c1` (stereo unspecified), the inhibition was 106% (active).

With `CN(C)c1cc[n+](CC(=O)c2ccc(-c3ccccc3)cc2)cc1`, the inhibition is 47.3%.

For `COc1ccccc1CNc1ncnc2sccc12`, the inhibition is 54.1% (active).

On to `CCN(Cc1ccccc1)S(=O)(=O)c1ccc(C(=O)Nc2nnc(C3CC3)o2)cc1`, for which the inhibition was 92.7% (active).

In the case of `CC1C/C(=C/c2ccccn2)C(=O)/C(=C/c2ccccn2)C1` (stereo unspecified), the inhibition was 96.2% (active).

Consider `CCN(CC)S(=O)(=O)c1cccc(-n2c(O)c(C=Nc3ccccc3C(=O)O)c3ccccc3c2=O)c1`, for which the inhibition is 70.1% (active).

On to `Cc1ccc(S(=O)(=O)/N=C2/C=C(Sc3ncn[nH]3)C(=O)c3ccccc32)c(C)c1`, for which the inhibition is 100% (active).

As to `CCN1/C(=C/c2ccc3cc(C)ccc3[n+]2CC)Sc2ccccc21`, the inhibition is 76.1% (active).

`CC(=O)Nc1ccccc1OCC(=O)c1cc(C)n(Cc2cccs2)c1C`: the inhibition is 28.3%.

Consider `O=C(NCc1cccnc1)/C(=C\c1ccc(-c2ccc(Cl)c(Cl)c2)o1)S(=O)(=O)c1ccccc1`, for which the inhibition was 109% (active).

As for `COC(=O)N1C(=O)[C@](CC(C)C)(c2ccccc2)N1C(=O)OC`, the inhibition was 45.2%.

Consider `CS(=O)(=O)Nc1ccccc1C(=O)Nc1cc(Cl)cc(Cl)c1`, for which the inhibition is 74.6% (active).

For `C/C(=N\NC(=O)c1ccc(Cl)c(Cl)c1)c1ccccn1`, the inhibition is 102% (active).

Consider `CCC(C)Cn1c(O)cc2nn(-c3nc4ccccc4s3)c(=O)c-2c1C` (stereo unspecified), for which the inhibition is 77.4% (active).

With `Cc1cc(C(=O)N/N=C/c2ccc([N+](=O)[O-])s2)c2ccccc2n1`, the inhibition was 37.2%.

As for `Cc1ccc(/C=C/c2ccc(N(C)C)cc2)[n+](C)c1`, the inhibition was 28.5%.

For the molecule `Cc1ccc(C)c(SCC(=O)OC/C(O)=C(\C#N)c2nc3ccccc3[nH]2)c1`, the inhibition is 52.5% (active).

As to `Cc1nn(-c2ccccc2)c(Cl)c1CN(C(=O)CCl)c1cccc2ccccc12`, the inhibition is 14.9%.

`Cc1ccnc(OC(C(=O)O)C(OCc2ccccc2)(c2ccc(F)cc2)c2ccc(F)cc2)n1` (stereo unspecified): the inhibition was -7.9%.

Turning to `O=C(COc1ccc2c(-c3ccccc3)cc(=O)oc2c1)Nc1cccnc1`, the inhibition was 34.1%.

Take `C=CCn1c(SCC(=O)Nc2sccc2C(N)=O)nc2sc(CC)cc2c1=O`: the inhibition was 44.9%.

Turning to `Cc1ccc(NC(=O)CSc2ncnc3ccccc23)cc1S(=O)(=O)N1CCOCC1`, the inhibition is 39.8%.
